Shown are actives, neighbours in structure and some others; about 2.4% of the full set was active somewhere.
TGFb inhibitor – inhibitors of TGF-b signaling | HepG2 CAGA-GFP TGF-b/SMAD3 reporter, GFP fluorescence, 18 h; TGF-beta stimulated, 500 pg/mL final | Potency, µM (titrated, usually from 46.1 µM), without a hit: top-dose activity, negative = inhibition, most hits filed as inhibitors | 410,000 tested, 1.2% active; also: % is scaled to controls: 0 for no effect and ±100 for the full control effect; nearly all actives have a fitted effect of over 65% in size
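TGF-beta reporter screen: HEPG2 CAGA-GFP, 1% FBS, 500 pg/mL TGF-beta final, 18 h; per-cell GFP summed per well; curves fitted and categorized by class.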
HepG2 tox – kills HepG2 cells in TGF-b inhibitor counter-screen; Potency, µM (highest dose often 46.1 µM), for the others: top-dose activity change, negative = cytotoxicity, hits mostly cytotoxic; HepG2 CAGA-GFP viability, ATP luminescence, 18 h; 410,000 tested, 0.76% active
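HepG2 CAGA-GFP cells (1000/well, DMEM with 1% FBS) received compound, then TGF-beta at 500 pg/mL final, and were incubated 18 hours at 37 degrees C. Viability was read by CellTiter-Glo luminescence. Media-only wells were set as complete cell-killing and DMSO as no toxicity.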
S2 tox – viability counter-screen for ATXN expression inhibitors. 400,000 tested, 0.49% active. Potency, µM (series often up to 56.7 µM), most hits filed as cytotoxic. S2 cells (HEK-293 line with an ATXN2-luciferase reporter) viability, CellTiter-Fluor protease fluorescence, 24 h; also: nearly all actives have a fitted effect of over 40% in size
ATXN2 expr inh – ATXN2 expression inhibition; 360,000 tested, 0.72% active; HEK-293 ATXN2-luciferase reporter, luminescence, 24 h; Potency, µM (doses to about 57 µM), inactives show top-dose activity change, negative = inhibition, usual class: inhibitors; AID 1745845; also: % is scaled to controls: 0 for no effect and ±100 for the full control effect; nearly all actives have a fitted effect of over 55% in size
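ATXN2-luciferase reporter cells (luciferase flanked by upstream and downstream ATXN2 gene portions) were treated 24 h at 37 °C with compounds at up to 57 uM. SteadyGlo luminescence gave expression; GF-AFC fluorescence gave viability.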
Anesthetic bind – binds horse apoferritin like a general anesthetic. P02791. apoferritin/1-aminoanthracene competitive binding, fluorescence. Potency, µM (top dose mostly 77.5 µM), inactives show at the highest dose activity change, negative = displacement, actives largely listed as inhibitors. 350,000 tested, 0.074% active. AID 485281; also: % is scaled to controls: 0 for no effect and ±100 for the full control effect; nearly all actives have a fitted effect of over 20% in size
Target sequence (P02791 2-175 limits assumed): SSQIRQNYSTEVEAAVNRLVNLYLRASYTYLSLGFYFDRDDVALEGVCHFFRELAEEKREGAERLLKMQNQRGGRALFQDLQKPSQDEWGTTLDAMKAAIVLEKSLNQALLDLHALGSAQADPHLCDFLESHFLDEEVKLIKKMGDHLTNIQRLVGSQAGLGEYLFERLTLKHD
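Horse-spleen apoferritin (10 uM) in 50% saturated 1-aminoanthracene in PBS was incubated 10 min at room temperature with compound. Fluorescence (ex 380, em 535 nm) was normalized to free and bound 1-AMA, with concentration-response fitted by a four-parameter Hill equation.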
Starred values were filed as active, the others as inactive; i = inactive; ? = inconclusive; . = no result shown; [ ] = dose if it differs, or a comment. Calls follow the shape of the dose curve; as a rule, active = well fitted curve in the direction sought with a large enough effect; inconclusive = small, poorly fitted or top-dose-only effect, or another doubt; inactive = no such curve, though single readings can be large; an effect the other way counts as inactive or inconclusive. Potency is read from the fitted curve at half-maximal effect.

SMILES | TGFb inhibitor | HepG2 tox | S2 tox | ATXN2 expr inh | Anesthetic bind
C=CCn1c(SCC(=O)c2[nH]c(C)c(C(=O)OCC)c2C)nc2scc(-c3ccc(OC)c(OC)c3)c2c1=O | ? | -14.6% | . | 28.2µM* | -0.6%
CCOc1ccc(Nc2nc(N)c3ccccc3n2)cc1 | -13.3% | 15.8µM* | i | ? | -13.2%
CCCNC(=O)C1(C)CCN(Cc2ccc(OCc3ccccc3)cc2)C1 (stereo not drawn) | 14.1% | -39.8% | i | 5.1% | .
COc1cccc(C(=O)N2CCc3c(C(=O)NC(C)c4ccco4)c(OC)cc(=O)n3CC2)c1OC (stereo not drawn) | . | . | i | . | .
NS(=O)(=O)c1ccc(Sc2ccccn2)c([N+](=O)[O-])c1 | 0.0% | 1.2% | i | -3.1% | -3.6%
COc1cccc(NC(=O)Cn2c(CCC(=O)O)ccc2-c2ccc(C)cc2)c1 | ? | 15.8µM* | i | . | -11.3%
O=C(NCC(=O)N1CCN(c2ccccc2)CC1)c1ccco1 | -10.6% | 5.2% | i | 6.7% | 0.4%
CS(=O)(=O)c1ncc(Cl)c(C(=O)Nc2ccc3ccccc3c2)n1 | 5.01µM* | 5.62µM* | 20µM* | ? | -9.0%
O=C(O)CSc1cc(NS(=O)(=O)c2cccc([N+](=O)[O-])c2)c2ccccc2c1O | 10µM* | -95.4% | i | ? | -0.7%
CCC(=O)OC1(C(C)=O)CCC2C3CCC4=CC(=O)CCC4(C)C3CCC21C (stereo not drawn) | -18.7% | 9.5% | ? | 20µM* | .
Cc1ccc(-c2nnc(Sc3nc4ccccc4o3)c3ccccc23)cc1 | ? | -19.7% | ? | ? | -2.1%
COc1cc(OC)c(/C=C/c2c3ccccc3cc[n+]2C)c(OC)c1 | 10µM* | -21.6% | . | . | .
O=C(NC(Cc1c[nH]c2ccccc12)C(=O)Nc1ccc(OC(F)(F)F)cc1)c1cccs1 (stereo not drawn) | ? | 11.2µM* | i | 181.4%[11.3 µM] | -4.8%
CCS(=O)(=O)c1ncc(Cl)c(C(=O)Nc2ccc(C)cc2)n1 | ? | -98.0% | . | ? | -6.8%
Cc1cc(C)c2c(=O)n3c(nc2c1)C(Cc1ccc(O)cc1)NC(=O)c1cccnc1-3 (stereo not drawn) | ? | -32.5% | ? | -20.4% | .
Cc1c(Cl)sn(-c2ccc(Cl)cc2)c1=O | ? | -139.7% | 29.9µM* | 8.91µM* | -18.9%
C=C1C(=O)O[C@@H]2[C@H]3O[C@]3(C)CC/C=C(\C)CC[C@@H]12 | 12.6µM* | 12.6µM* | i | 13.6% | ?
Cc1ccc(CNC(=O)c2cc(COc3c(F)cccc3F)on2)s1 | -1.7% | -4.6% | i | 10.2% | 12.6µM*
Nc1ncc([N+](=O)[O-])c(N2CCCCCC2)n1 | -12.2% | 7.08µM* | i | 4.7% | -4.1%
Cc1nn(C)cc1CNc1nc(C)c(-c2ccn(CC3COc4ccccc4O3)n2)s1 (stereo not drawn) | . | . | i | . | .
CCCN(CCC)Cc1cc(=O)oc2cc(C)cc(C)c12 | ? | -15.8% | i | 2.7% | .
Cc1oc(-c2ccc3c(c2)OCCO3)cc1C(=O)NCC(=O)O | -9.8% | -7.6% | i | -37.3% | -13.3%
C=CCNc1ncnc2c1ncn2[C@H]1CN(Cc2ccco2)C[C@@H](CO)O1 | -3.6% | 2.2% | i | 4.4% | .
O=C(CCSc1ccccc1)OCn1nnc2ccccc2c1=O | 3.98µM* | -6.5% | i | 4.7% | ?
COc1ccc(Nc2oc(COc3ccc(Cl)cc3)nc2C#N)cc1 | -25.9% | -19.9% | ? | 14.1µM* | ?
CC(C)CCN1CCC(Cc2ccccc2)(NC(=O)c2ccccc2)C1=O (stereo not drawn) | -4.2% | -15.3% | ? | 1.3% | .

Screens deposited in PubChem by National Center for Advancing Translational Sciences (NCATS).
